# Results reported in PubChem BioAssay (EPA / NIEHS).
# Several values for one entry are separate records, joined by “and”; a condition that tells them apart may be missing. Equal values may be shown once. Records with an inconclusive call do not appear. Some compounds were tested as several samples or in several runs, with calls that do not always agree. Activity calls are given as the source filed them. The calls were made as follows: active = hit-call score of the fitted dose curve at least 0.9, where 1 is the maximum; inconclusive = response in the unintended direction; inactive = score below 0.9.
# Molecular target: Cellular tumor antigen p53 (Homo sapiens) (UniProt P04637)
# Assay: TOX21_p53_BLA_p2_ratio: Tox21 HCT-116 p53 Agonism Beta-lactamase Assay, Ratio, Phase 2 (AID 2283592)
# Source text: TOX21_p53_BLA_p2 is a cell-based, single-readout assay that uses HCT116, a human intestinal cell line, […] in a 1536-well plate.TOX21_p53_BLA_p2_ratio is an assay readout measuring reporter gene via receptor activity and designed using inducible reporter (beta lactamase induction) detected with GAL4 b-lactamase reporter gene. The signal is derived from the ratio of cleaved (ch2) to uncleaved (ch1) reporter gene substrate used as the measure of target activity.Data from the assay component TOX21_p53_BLA_p2_ratio was analyzed into 1 assay endpoint. This assay endpoint, TOX21_p53_BLA_p2_ratio, was analyzed in the positive analysis fitting direction relative to DMSO as the negative control and baseline of activity. Using a type of inducible reporter, gain-of-signal activity can be used to understand changes in the reporter gene as they relate to the gene TP53. Furthermore, this assay endpoint can be referred to as a primary readout, because this assay has produced multiple assay endpoints and this ratio serves a reporter gene function to understand target activity. To generalize the intended target to other relatable targets, this assay endpoint is annotated to the DNA binding intended target family, where the subfamily is tumor suppressor.
# Thawing Method: Place 14 mL of pre-warmed thaw medium into a 15 mL of conical tub. Remove the vial of cells to be thawed from liquid nitrogen and thaw rapidly by placing at 37C in a water bath with gentle agitation for 1-2 minutes. Decontaminate the vial by wiping with 70% ethanol before opening in a biological safety cabinet. Transfer the vial contents drop-wise into 14 mL of thaw medium in a sterile 15-mL conical tub. Centrifuge cells at 900 rpm for 4 minutes and resuspend in thaw medium. Transfer contents to the T75 tissue culture flask containing Thaw Medium and place flask in a humidified 37C/5% CO2 incubator. Switch to growth medium at first passage.Propagation Method: Aspirate medium, rinse once in DPBS, add 0.25% Trypsin/EDTA and swirl to coat the cell evenly. Add an equal volume of Growth Medium to inactivate Trypsin after 2-3 minutes incubation at 37C. Centrifuge cells at 900 rpm for 4 minutes and resuspend in growth medium. Cell should be passage or fed at least twice a week.Assay Protocol: Harvest cells from culture in growth medium and resuspend in assay medium. 2.2 Dispense 4000 cells/5 uL/well into 1536-well black/clear bottom plates using a Multidrop dispenser. After the cells were incubated at 37C for 5 hours, 23 nL of compounds dissolved in DMSO were transferred to the assay plate by a PinTool resulting in a 217-fold dilution. Incubate the plates for 16 hours at 37C, 5% CO2. Add 1 uL of 6X LiveBLAzer FRET B/G (CCF4-AM) Substrate Mixture to each well using a BioRAPTR dispenser and incubate the plates at room temperature for 2 hours. Measure fluorescence intensity at 460 and 530 nm emission and 405 nm excitation by an Envision detector. Data is expressed as the ratio of 460nm/530nm emissions. Add 4 uL of Cell-titer Glo to each well using BioRAPTR and incubate the plates at room temperature for 2 hours. Measure fluorescence intensity by a VewLux plate reader.
# Chain of Cellular tumor antigen p53 (Homo sapiens) (P04637 whole entry, looked up): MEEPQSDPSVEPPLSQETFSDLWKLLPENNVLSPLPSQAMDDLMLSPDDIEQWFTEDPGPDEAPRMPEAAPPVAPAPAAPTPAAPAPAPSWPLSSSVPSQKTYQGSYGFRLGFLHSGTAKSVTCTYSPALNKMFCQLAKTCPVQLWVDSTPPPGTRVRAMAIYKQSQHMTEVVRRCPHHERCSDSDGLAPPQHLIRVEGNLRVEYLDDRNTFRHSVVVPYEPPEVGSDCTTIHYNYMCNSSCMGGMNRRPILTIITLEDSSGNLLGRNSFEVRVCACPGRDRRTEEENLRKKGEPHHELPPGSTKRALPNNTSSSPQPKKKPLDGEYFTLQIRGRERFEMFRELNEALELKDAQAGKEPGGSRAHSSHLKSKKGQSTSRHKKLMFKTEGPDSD
Structure (SMILES),outcome,AC50
CCCOCCOCCOCCO,inactive,–
CC(C)=CCC/C(C)=C\C#N,inactive,–
c1ccc(CCCc2ccncc2)cc1,inactive,–
CN(C)c1ccc(C(=N)c2ccc(N(C)C)cc2)cc1,–,896 nM (active) and 2.2 µM (active)
CCO[Si](C)(OCC)OCC,inactive,–
CCCCCCCCCCOS(=O)(=O)O,inactive,–
CC(C)c1ccc(C=O)cc1,inactive,–
O=C(c1ccc(O)cc1)c1ccc(O)cc1O,inactive,–
C[C@]12C=CC(=O)C=C1CC[C@@H]1[C@@H]2[C@@H](O)C[C@@]2(C)[C@H]1CC[C@]2(O)C(=O)CO,inactive,–
c1ccc(-c2ccccn2)nc1,inactive,–
CCCCCCCCCCCCCCCC[N+](C)(C)CC,inactive,63.3 µM (active)
c1c[nH]cn1,inactive,–
O=Cc1ccc(CO)o1,inactive,–
[Cl][Bi]([Cl])([c]1ccccc1)([c]1ccccc1)[c]1ccccc1,–,18.4 µM (active)
O=C1c2ccccc2C(=O)C1c1nc2ccccc2c(Br)c1O,inactive,–
CCCCCCC(O)CO (stereo not given),inactive,–
O=C(Nc1ccccc1)c1ccccc1O,–,57 µM (active)
CCCCCCCCCCCCCCCCCC#N,inactive,–
O=C(Oc1ccccc1)c1ccc2ccccc2c1O,inactive,–

Structure (SMILES),outcome,AC50
COCc1c(C(C)C)nc(C(C)C)c(/C=C/[C@@H](O)C[C@@H](O)CC(=O)O)c1-c1ccc(F)cc1,inactive,–
CC1=NC(C)OC1C (stereo not given),inactive,–
O=C1CCCCCCCCCCC(=O)OCCO1,inactive,–
C=CC(=O)OCCC(=O)O,inactive,–
C=C[Si](C)(C)O[Si](C)(C)C=C,inactive,–
CC(C)(Oc1ccc(C2CC2(Cl)Cl)cc1)C(=O)O (stereo not given),inactive,–
C=CCOCC(O)CCl (stereo not given),inactive,–
O=C1CCCCCCCCCCCCCCCO1,inactive,–
O=C(O)CCCCCCCCCC(=O)O,inactive,–
O=C(O)c1cc2ccccc2nc1C(=O)O,inactive,–
Cc1ccc2c(c1)C(=O)c1ccccc1C2=O,inactive,–
Cc1cccc(OCCOc2cccc(C)c2)c1,inactive,–
CC(=O)OCC(C)OC(C)=O (stereo not given),inactive,–
Nc1ccc(N)c(Cl)c1,inactive,68.3 µM (active)
Cc1cc(C)c(C)c(O)c1,inactive,–
CO[Si](OC)(OC)c1ccccc1,inactive,–
NC(=O)OCC(COC(N)=O)c1ccccc1,inactive,–
CC(C)=CCC[C@H](C)CCO,inactive,–
Nc1cccc(C(F)(F)F)c1,inactive,–
